Experimental data: the OligoGym collection

Molecular target: METRNL
Assay: pooled miR-30 sensor sort-seq; sequence = guide strand
Conditions: shRNA
Further: reference of the scale not given here.

Sequence | sensor-assay potency score (higher = more potent)
TGAAGGACCTGATGCACACGGT | -0.842
TCGAACGGCGAAGTCGCTGGTG | -0.372
ATAGAGTCTGCTCACGCGCAGG | -1.52
TACATCCTCTGGAAGTCCTTGA | 0.329
TAACGATGAGAGCACCTGTTGG | -0.773
TTTTACAGCATTTCCAATCGGC | 0.396
TGGAAGTCCTTGAAGCGTGGGG | -0.538
TGAAGCGTGGGGCACAGCCGAG | -1.51
TTAACGATGAGAGCACCTGTTG | -1.05
TTAGTTTGCATTTTACAGCATT | -0.859
TAGAGTCTGCTCACGCGCAGGT | 0.197
TACTGGAAGCCTGTGGTCCTCC | -0.709

Molecular target: METTL16
Assay: as above
Conditions: shRNA

Sequence | sensor-assay potency score (higher = more potent)
TTAACGTTTATCAAACACTTAA | -1.21
TTTAAGAGCATCCATCAGGAGT | -1.04
TTCTTCGCTTACTTGGTGGTGA | 0.819
TTTCTCTAATTTTCTTCGCTTA | -0.889
TTGTCCTTGTATCTATTTCTTG | -1.01
TAAGGCATCGTCCACCTCCTTC | -0.93
TTCTTCTTTAAGAGCATCCATC | -1.07
TGTATTAACAGAACTAGGCGGA | 0.503
TTTGCTTACCTAATTCTGCTTC | 0.554
TTCTTTAAGAGCATCCATCAGG | -0.744
TTATCAAACACTTAAACAGGTA | -0.44
TAACAAACTCTAATTCACCTCC | 0.296

Molecular target: METTL21C
Assay: as above
Conditions: shRNA

Sequence | sensor-assay potency score (higher = more potent)
TAACTCTCTATGGATTCCTGGA | -0.728
TTCCTGGATGACAATCTCCTTT | -0.999
TTAGAAATTAGAAAGTTTCTGC | 0.573
TAGATTAACCAGATAATCTTAA | -0.406
TGTTGTGTCAAAAACTTGCTTG | 0.0873
TGTAGGAACAAATTTCTGGAGG | -0.694
TAAAAGATTGTATTGAAGGTTT | -0.706
TTAGATATTTAGATTAACCAGA | -0.625
ATCTGTAGGAACAAATTTCTGG | -0.452
TCATAGTCGGTGCTGAACCTGA | -0.238
TTCTTCTCAGCCTCTAACCAGC | -1.05
TATCTTGTTGGATTCTTCTAGG | -0.565

Molecular target: METTL21D
Assay: as above
Conditions: shRNA

Sequence | sensor-assay potency score (higher = more potent)
TTGGCTTGAACAGAACCAGTGA | 0.803
TTGTAGTTATTCAAAAACCTTT | -1.15
TATAGAACTACATTTGTAGTTA | 0.621
